Measured values taken from the supplement of paper PMC7724964.

T1: ESRRG 219-458 Hormone_recep (domain begin residue: 219, domain end residue: 458), P62508
T1 chain: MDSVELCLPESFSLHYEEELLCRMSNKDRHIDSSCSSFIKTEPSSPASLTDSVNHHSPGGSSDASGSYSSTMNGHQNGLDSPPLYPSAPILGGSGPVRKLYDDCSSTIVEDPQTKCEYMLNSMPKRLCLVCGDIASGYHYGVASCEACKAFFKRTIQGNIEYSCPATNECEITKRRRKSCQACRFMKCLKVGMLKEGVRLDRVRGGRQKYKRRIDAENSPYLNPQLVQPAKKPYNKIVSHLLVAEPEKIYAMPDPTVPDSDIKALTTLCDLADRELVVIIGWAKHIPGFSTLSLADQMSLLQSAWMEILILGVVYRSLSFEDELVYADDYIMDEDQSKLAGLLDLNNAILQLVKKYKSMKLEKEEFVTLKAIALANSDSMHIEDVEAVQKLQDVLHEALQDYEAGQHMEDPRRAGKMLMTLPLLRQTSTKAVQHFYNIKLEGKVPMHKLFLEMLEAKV

T2: FKBP3 109-224 FKBP_C (domain begin residue: 109, domain end residue: 224), Q00688
T2 chain: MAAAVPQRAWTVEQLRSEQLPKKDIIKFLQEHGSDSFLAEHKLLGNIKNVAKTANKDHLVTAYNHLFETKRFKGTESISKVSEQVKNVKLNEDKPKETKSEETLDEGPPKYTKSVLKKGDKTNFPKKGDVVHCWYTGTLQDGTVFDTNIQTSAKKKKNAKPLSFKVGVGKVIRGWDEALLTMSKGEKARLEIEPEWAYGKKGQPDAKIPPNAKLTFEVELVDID

T3: FRS3 12-117 IRS (domain begin residue: 12, domain end residue: 117), O43559
T3 chain: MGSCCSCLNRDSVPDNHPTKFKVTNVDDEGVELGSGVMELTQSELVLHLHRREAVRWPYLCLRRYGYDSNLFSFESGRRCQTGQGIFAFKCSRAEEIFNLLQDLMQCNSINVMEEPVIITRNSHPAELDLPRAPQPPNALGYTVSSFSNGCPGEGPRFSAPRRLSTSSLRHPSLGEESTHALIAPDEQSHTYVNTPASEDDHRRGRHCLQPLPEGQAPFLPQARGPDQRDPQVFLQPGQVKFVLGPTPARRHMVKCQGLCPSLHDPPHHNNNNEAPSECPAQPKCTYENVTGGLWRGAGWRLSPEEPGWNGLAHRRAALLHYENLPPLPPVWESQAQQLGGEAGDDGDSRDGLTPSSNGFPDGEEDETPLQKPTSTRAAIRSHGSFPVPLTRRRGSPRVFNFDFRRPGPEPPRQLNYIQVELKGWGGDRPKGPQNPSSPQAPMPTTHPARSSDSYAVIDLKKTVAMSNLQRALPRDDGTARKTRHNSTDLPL

T4: GGA1 1-157 VHS (domain begin residue: 1, domain end residue: 157), Q9UJY5
T4 chain: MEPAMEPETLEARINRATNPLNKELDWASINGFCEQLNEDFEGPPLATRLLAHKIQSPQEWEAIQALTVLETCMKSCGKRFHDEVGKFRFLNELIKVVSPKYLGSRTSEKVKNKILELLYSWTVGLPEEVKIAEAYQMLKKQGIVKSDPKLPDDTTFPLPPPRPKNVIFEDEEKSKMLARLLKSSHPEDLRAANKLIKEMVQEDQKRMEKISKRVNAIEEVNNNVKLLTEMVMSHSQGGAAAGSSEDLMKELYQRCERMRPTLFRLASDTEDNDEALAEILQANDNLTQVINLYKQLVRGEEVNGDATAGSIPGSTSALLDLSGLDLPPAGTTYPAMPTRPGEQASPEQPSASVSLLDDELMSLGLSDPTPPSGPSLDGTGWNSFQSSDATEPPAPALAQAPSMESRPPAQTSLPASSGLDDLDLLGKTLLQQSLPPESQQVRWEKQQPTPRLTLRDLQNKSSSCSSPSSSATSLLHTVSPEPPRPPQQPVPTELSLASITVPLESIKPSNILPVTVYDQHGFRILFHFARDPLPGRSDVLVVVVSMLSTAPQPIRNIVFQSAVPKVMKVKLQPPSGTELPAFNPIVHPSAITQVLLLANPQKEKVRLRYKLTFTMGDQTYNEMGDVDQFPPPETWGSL

T5: EVL 1-130 WH1 (domain begin residue: 1, domain end residue: 130), Q9UI08
T5 chain: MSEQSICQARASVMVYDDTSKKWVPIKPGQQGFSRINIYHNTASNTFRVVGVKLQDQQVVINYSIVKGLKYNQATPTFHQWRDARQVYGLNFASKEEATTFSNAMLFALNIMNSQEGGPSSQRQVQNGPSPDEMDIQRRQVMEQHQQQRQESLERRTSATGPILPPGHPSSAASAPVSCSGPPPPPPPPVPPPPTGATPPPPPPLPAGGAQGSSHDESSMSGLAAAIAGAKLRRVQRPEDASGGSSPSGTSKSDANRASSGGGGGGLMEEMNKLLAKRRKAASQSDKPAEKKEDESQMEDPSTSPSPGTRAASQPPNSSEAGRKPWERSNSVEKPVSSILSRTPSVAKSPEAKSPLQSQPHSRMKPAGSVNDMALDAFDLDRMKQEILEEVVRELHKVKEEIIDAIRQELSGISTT

T6: ESR2 263-500 Hormone_recep (domain begin residue: 263, domain end residue: 500), Q92731
T6 chain: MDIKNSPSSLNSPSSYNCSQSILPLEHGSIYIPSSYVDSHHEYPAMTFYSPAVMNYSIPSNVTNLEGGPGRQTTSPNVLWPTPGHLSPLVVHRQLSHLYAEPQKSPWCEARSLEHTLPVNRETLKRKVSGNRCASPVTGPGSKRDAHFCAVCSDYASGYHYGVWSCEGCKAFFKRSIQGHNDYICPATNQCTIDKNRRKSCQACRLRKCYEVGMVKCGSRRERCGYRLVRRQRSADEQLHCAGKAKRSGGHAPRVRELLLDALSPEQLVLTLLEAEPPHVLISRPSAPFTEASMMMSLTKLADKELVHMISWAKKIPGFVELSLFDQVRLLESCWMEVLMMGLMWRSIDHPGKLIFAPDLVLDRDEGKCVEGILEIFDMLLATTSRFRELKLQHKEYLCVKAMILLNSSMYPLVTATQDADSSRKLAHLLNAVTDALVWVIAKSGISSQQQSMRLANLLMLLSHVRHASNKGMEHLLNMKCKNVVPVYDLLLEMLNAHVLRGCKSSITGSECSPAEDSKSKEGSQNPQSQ

T7: ESRRA 179-423 Hormone_recep (domain begin residue: 179, domain end residue: 423), P11474
T7 chain: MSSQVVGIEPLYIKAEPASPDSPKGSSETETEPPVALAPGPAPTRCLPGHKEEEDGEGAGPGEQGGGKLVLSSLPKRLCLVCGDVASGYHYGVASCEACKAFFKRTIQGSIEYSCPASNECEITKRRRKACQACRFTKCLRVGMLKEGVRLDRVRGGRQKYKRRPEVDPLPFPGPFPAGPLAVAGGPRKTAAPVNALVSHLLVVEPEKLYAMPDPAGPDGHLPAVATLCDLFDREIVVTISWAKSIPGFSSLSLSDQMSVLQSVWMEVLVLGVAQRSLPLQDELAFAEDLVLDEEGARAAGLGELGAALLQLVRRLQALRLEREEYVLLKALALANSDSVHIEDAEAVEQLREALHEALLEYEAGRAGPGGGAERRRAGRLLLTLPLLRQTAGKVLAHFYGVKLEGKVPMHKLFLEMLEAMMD


Biological target: T1, ESRRG 219-458 Hormone_recep (domain …
Assay: phage ELISA signal ratio (GST-PRM binding over GST background); higher = stronger binding of peptide-phage to the PRM
Outline: (§1)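 Approximately 48 individual clones from selection rounds 4 and 5 were tested by phage ELISA, and those scoring positive were sequenced. They came from five rounds of selecting an M13 phage library of randomized, cysteine-free, glycine-flanked hexadecapeptides on the gene-8 major coat protein against human peptide recognition domains fused to the C-terminus of glutathione S-transferase (GST) in 96-well plates. Each figure in the table is the ELISA signal on the GST-domain fusion relative to the signal on GST alone.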

| Binder | phage ELISA signal ratio |
| --- | --- |
| EHIQGHAPLLWEVLHS | 10.8 |
| VHRDYQLGHEWLVFIN | 13.1 |

Each binder was assayed against PCMT1 1-227 PCMT (domain begin residue: 1, domain end residue: 227), P22061 in the same assay as above.
PCMT1 1-227 PCMT (domain begin residue: 1, domain end residue: 227), P22061, sequence (P22061 whole entry): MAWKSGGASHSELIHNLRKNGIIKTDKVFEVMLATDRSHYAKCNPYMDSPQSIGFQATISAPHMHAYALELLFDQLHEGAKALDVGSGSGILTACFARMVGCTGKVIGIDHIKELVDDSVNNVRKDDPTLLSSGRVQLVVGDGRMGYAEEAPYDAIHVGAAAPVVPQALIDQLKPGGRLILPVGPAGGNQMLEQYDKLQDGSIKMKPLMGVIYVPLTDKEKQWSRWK
Outline: as §1

| Binder | phage ELISA signal ratio |
| --- | --- |
| EHIQGHAPLLWEVLHS | 10.8 |
| VHRDYQLGHEWLVFIN | 13.1 |

The binders below were run against EIF4A1 29-237 DEAD (domain begin residue: 29, domain end residue: 237), P60842 in the same assay as above.
EIF4A1 29-237 DEAD (domain begin residue: 29, domain end residue: 237), P60842, sequence (P60842 whole entry): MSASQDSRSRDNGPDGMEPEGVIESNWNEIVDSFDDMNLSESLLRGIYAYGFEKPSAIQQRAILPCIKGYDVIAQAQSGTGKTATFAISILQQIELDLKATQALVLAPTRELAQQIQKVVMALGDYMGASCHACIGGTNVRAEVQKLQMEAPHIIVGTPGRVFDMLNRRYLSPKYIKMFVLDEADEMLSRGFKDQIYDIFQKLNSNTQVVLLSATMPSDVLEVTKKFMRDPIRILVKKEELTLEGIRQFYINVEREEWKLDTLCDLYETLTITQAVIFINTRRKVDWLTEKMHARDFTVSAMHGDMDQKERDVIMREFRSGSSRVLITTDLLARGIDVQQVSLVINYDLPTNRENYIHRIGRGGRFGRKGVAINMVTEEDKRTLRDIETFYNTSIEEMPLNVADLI
Outline: as §1

| Binder | phage ELISA signal ratio |
| --- | --- |
| EMPQYMMTWYYEPDST | 5.95 |

What follows are binders tested against EIF2S1 9-93 S1 (domain begin residue: 9, domain end residue: 93), P05198 in the same assay as above.
EIF2S1 9-93 S1 (domain begin residue: 9, domain end residue: 93), P05198, sequence (P05198 whole entry): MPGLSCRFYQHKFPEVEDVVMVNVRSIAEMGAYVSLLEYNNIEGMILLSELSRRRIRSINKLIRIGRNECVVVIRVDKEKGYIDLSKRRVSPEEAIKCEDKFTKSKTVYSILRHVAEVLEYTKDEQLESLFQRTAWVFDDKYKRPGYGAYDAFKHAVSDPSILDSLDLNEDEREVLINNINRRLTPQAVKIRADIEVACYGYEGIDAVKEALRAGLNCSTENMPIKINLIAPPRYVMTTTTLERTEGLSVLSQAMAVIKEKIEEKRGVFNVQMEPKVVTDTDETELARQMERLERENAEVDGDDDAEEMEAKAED
Outline: as §1

| Binder | phage ELISA signal ratio |
| --- | --- |
| SSGSSTRPMRVTRAPT | 4.01 |
| EYTNWYWLGYLPETVM | 14.6 |

Biological target: T2, FKBP3 109-224 FKBP_C (domain begin …
Assay: as above
Outline: as §1

| Binder | phage ELISA signal ratio |
| --- | --- |
| VGVYSLQDEPQKRVVV | 6.15 |
| QQGIGVFQDWFNHGLI | 9.64 |
| VGQGVFLDWKPGRDVN | 17.5 |
| EEWKPHPEEGMGVFLV | 13 |
| WGAGVFLVADPQMEVV | 5 |
| HADLQGLGVFEWQEPV | 12.6 |

Biological target: T3, FRS3 12-117 IRS (domain begin residue: …
Assay: as above
Outline: as §1

| Binder | phage ELISA signal ratio |
| --- | --- |
| VGQGVFLDWKPGRDVN | 10.6 |
| SQWMWIVHEPVKNLPK | 3.36 |
| SRWVQIMHNGEETDSY | 16.9 |
| PQGTWFTIIQEPSQHD | 5.78 |

Each binder was assayed against GGA3 1-153 VHS (domain begin residue: 1, domain end residue: 153) in the same assay as above.
Outline: as §1

| Binder | phage ELISA signal ratio |
| --- | --- |
| QAWDWGIYIDDWAQPL | 10.6 |
| QHLWHWEDTDYYEWSE | 20.1 |
| EYLQIPVHHVDGIWSV | 10.8 |
| EVWWQGPEEDWMQTYL | 11.9 |
| HSQWWVGPEQPWGQVQ | 12.2 |
| HVEQWWTTESWPNWYT | 15.3 |

Biological target: T4, GGA1 1-157 VHS (domain begin residue: …
Assay: as above
Outline: as §1

| Binder | phage ELISA signal ratio |
| --- | --- |
| QTMTWEARDPSKMLEL | 12.5 |
| GEMDDPMMHFSWVAMW | 12.6 |
| PDAMPLWHGHHVVPVY | 18.9 |

Biological target: T5, EVL 1-130 WH1 (domain begin residue: 1, …
Assay: as above
Outline: as §1

| Binder | phage ELISA signal ratio |
| --- | --- |
| GIGFEWVHDGWWPMWT | 13.8 |

The binders below were run against EIF4E 2-217 IF4E (domain begin residue: 2, domain end residue: 217), P06730 in the same assay as above.
EIF4E 2-217 IF4E (domain begin residue: 2, domain end residue: 217), P06730, sequence (P06730 whole entry): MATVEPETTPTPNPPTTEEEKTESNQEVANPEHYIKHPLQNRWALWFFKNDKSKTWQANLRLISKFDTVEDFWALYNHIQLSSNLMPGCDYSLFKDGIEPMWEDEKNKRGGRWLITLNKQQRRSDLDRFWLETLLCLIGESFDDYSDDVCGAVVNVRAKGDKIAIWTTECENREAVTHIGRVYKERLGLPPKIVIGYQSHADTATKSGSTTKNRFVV
Outline: as §1

| Binder | phage ELISA signal ratio |
| --- | --- |
| PWSWFTYREQLETENV | 20.1 |
| FLYYYGLSHNWFGDQT | 7.6 |

Biological target: T6, ESR2 263-500 Hormone_recep (domain …
Assay: as above
Outline: as §1

| Binder | phage ELISA signal ratio |
| --- | --- |
| EERTWSFEEWLWMPAM | 26.6 |

Biological target: T7, ESRRA 179-423 Hormone_recep (domain …
Assay: as above
Outline: as §1

| Binder | phage ELISA signal ratio |
| --- | --- |
| SQQWSTHYPTFFELML | 3.25 |
